In PubChem BioAssay AID624139 (Broad Institute, 2012):
About 220 (1.3%) of roughly 17,000 compounds were called active.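 The calls were made as follows: active = spot fluorescence over background significantly raised, with a chance value under 7% in all four replicate spots of the compound; inactive = the rest.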 Only a selection was taken, and actives are over-represented in it overall.

Each molecule was assayed against Nuclear factor NF-kappa-B p105 subunit (Homo sapiens) (UniProt P19838) (assay: binders of NF-kB p50 subunit, primary screen, biochemical, small molecule microarray, anti-His fluorescence (AID 624139;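 also: probe protein is his-tagged human p50 processed subunit at 1 µg/ml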)). Conditions: anti-His fluorescence binding.
Sequence of Nuclear factor NF-kappa-B p105 subunit (Homo sapiens) (P19838 1-433 limits assumed): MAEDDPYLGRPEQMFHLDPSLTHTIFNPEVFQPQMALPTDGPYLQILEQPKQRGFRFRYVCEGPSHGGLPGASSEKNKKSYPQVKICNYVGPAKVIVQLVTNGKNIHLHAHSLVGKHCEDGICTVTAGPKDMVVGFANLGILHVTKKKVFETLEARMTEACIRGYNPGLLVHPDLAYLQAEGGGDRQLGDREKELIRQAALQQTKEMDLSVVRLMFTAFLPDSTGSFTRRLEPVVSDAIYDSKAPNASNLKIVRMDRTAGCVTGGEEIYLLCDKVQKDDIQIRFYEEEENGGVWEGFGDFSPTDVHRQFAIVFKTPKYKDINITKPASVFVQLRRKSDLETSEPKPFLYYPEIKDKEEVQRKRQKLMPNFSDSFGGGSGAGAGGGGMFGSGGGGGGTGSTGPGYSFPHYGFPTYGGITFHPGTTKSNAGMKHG

outcome, active:
C[C@@H]1CN([C@H](C)CO)C(=O)Cc2cc(NC(=O)C3CC3)ccc2O[C@H]1CN(C)Cc1ccc(Cl)c(Cl)c1

outcome, inactive:
C[C@@H]1CN([C@H](C)CO)C(=O)CCCn2cc(nn2)CO[C@H]1CN(C)C(=O)Nc1ccc(N2CCCCC2)cc1, COC(=O)c1c(NC(=S)Nc2ccc(S(=O)(=O)NC34CC5CC(CC(C5)C3)C4)cc2)sc2c1CCC2, C[C@@H]1CN([C@@H](C)CO)C(=O)c2cccc(NC(=O)Nc3ccc(F)cc3)c2O[C@H]1CN(C)C(=O)Nc1ccc(F)cc1, C[C@@H]1CCCCO[C@H](CN(C)C(=O)Nc2cccc3ccccc23)[C@@H](C)CN([C@H](C)CO)C(=O)c2cc(NS(=O)(=O)c3cccs3)ccc2O1, C[C@@H]1CN([C@H](C)CO)C(=O)Cc2cc(NC(=O)CCCN(C)C)ccc2O[C@@H]1CN(C)S(=O)(=O)c1cccs1, C[C@H](CO)N1C[C@H](C)[C@H](CN(C)S(=O)(=O)c2cn(C)cn2)Oc2c(NC(=O)C3CCOCC3)cccc2C1=O, CN(C)c1nc(Nc2nc3ccccc3[nH]2)nc(N(C)C)n1, C[C@@H]1CCCCO[C@@H](CN(C)Cc2ccccc2)[C@H](C)CN([C@H](C)CO)C(=O)c2cc(NS(=O)(=O)c3cccs3)ccc2O1, C[C@@H]1CN([C@@H](C)CO)C(=O)c2cc(NS(=O)(=O)c3ccccc3)ccc2O[C@@H](C)CCCCO[C@H]1CN(C)C(=O)C1CCCCC1, CCOC(=O)c1nnn(-c2nonc2-n2cccc2)c1CN1CCOCC1, CCOc1ccc(-c2cn(S(=O)(=O)c3cccc4nsnc34)nc2N)cc1, CCCN(C)C[C@@H]1Oc2ncc(C#Cc3ccccc3)cc2C(=O)N([C@H](C)CO)C[C@@H]1C, C[C@@H]1CN([C@@H](C)CO)C(=O)c2cc(NC(=O)Nc3ccc4c(c3)OCO4)ccc2O[C@@H](C)CCCCO[C@@H]1CN(C)Cc1ccccc1, C[C@@H]1CCCCO[C@H](CN(C)Cc2ccncc2)[C@H](C)CN([C@H](C)CO)C(=O)c2cc(NC(=O)Nc3ccccc3)ccc2O1, O=C(N1CCCCC1)[C@@]1(CCS(=O)(=O)c2ccccc2)N=C(c2ccc(OCCCO)cc2)O[C@H]1c1ccccc1, Cc1noc(C)c1S(=O)(=O)Nc1ccc2c(c1)CC(=O)N([C@@H](C)CO)C[C@@H](C)[C@@H](CN(C)C(=O)Nc1ccc(C(F)(F)F)cc1)O2, O=C(CNS(=O)(=O)c1cccc(C(F)(F)F)c1)Nc1ccccc1F, COC(=O)C1=C[C@@H](O)[C@@H](O)[C@H](O[C@@H]2O[C@H](CO)[C@@H](O)[C@H](O)[C@H]2OC(=O)/C=C/c2ccccc2)C1, C[C@@H]1CCCCO[C@H](CN(C)C(=O)Nc2ccccc2)[C@H](C)CN([C@@H](C)CO)C(=O)c2cc(N(C)C)ccc2O1, Cc1ccc(S(=O)(=O)N2CCCC2C(=O)NCCO)cc1 (centres undefined), C[C@H](CO)N1C[C@H](C)[C@H](CN(C)C(=O)CCC(F)(F)F)OCCCC[C@H](C)Oc2ccc(NS(C)(=O)=O)cc2C1=O, CC(C)NC(=O)Nc1ccc2c(c1)C(=O)N([C@H](C)CO)C[C@H](C)[C@H](CN(C)C(=O)CCC(F)(F)F)OCCCC[C@H](C)O2, C[C@@H]1CN([C@H](C)CO)C(=O)Cc2cc(NS(=O)(=O)c3cccs3)ccc2O[C@H]1CN(C)C(=O)Nc1ccc2c(c1)OCO2, Cc1sc2nc(SCC(=O)Nc3ccccc3C(F)(F)F)nc(N)c2c1C, Cc1c(C(=O)NC(=S)NCc2cccnc2)oc2ccccc12, C[C@H](CO)N1C[C@H](C)[C@@H](CN(C)C(=O)NC2CCCCC2)Oc2c(NC(=O)Nc3ccc(F)cc3)cccc2C1=O, CC(C)(C)[C@H]1C=C(C(=O)NCc2ccccc2)O[C@@H](OCc2ccc(CO)cc2)C1, COc1ccc([Si](C)(C)[C@@H]2[C@@H](CCO)O[C@]3(C(=O)N(Cc4ccccc4)c4ccc(N5CCC5=O)cc43)[C@H]2C)cc1, Cc1noc(C)c1S(=O)(=O)Nc1ccc2c(c1)CC(=O)N([C@H](C)CO)C[C@@H](C)[C@@H](CN(C)C)O2, COc1ccc(NC(=O)O[C@H]2[C@H](OC(=O)Nc3ccc4c(c3)OCO4)[C@@H](OC(=O)Nc3ccc4c(c3)OCO4)[C@@H](OC)O[C@@H]2CO)cc1, COc1ccc(C)cc1NC(=O)NCCc1ccc(OC)c(OC)c1, CC(=O)OC[C@H]1O[C@@H](Oc2c(-c3ccc(O)c(O)c3)oc3cc(O)cc(O)c3c2=O)[C@H](O)[C@@H](O)[C@@H]1O, O=C(c1ccc(F)cc1)C1CCN(CCCCc2ccccc2)CC1, C[C@H](CO)N1C[C@H](C)[C@@H](CN(C)Cc2ccncc2)Oc2ccc(NC(=O)Nc3ccccc3)cc2C1=O, COC(=O)c1c(CC[C@@H](CO)NC(=O)Nc2ncn[nH]2)oc(C(=O)Cc2ccccc2)c1C(=O)OC, C[C@H](CO)N1C[C@H](C)[C@@H](CN(C)Cc2cccc3c2OCCCO3)OCc2cn(nn2)CCCC1=O, N#Cc1c(SCC(=O)Nc2ccccc2)ncc2cc3ccccc3nc12, COc1ccc(CN(C)C[C@@H]2Oc3ccc(NC(=O)c4ccncc4)cc3CC(=O)N([C@H](C)CO)C[C@H]2C)cc1, COc1ccc(S(=O)(=O)N(C)C[C@@H]2Oc3ccc(NC(=O)Cc4ccccc4)cc3CC(=O)N([C@@H](C)CO)C[C@H]2C)cc1, C[C@H]1CN([C@@H](C)CO)C(=O)Cc2cc(NS(C)(=O)=O)ccc2O[C@@H]1CN(C)S(=O)(=O)c1cccs1, Cc1noc(C)c1S(=O)(=O)N(C)C[C@@H]1OCCCC[C@H](C)Oc2ccc(NC(=O)NC(C)C)cc2C(=O)N([C@H](C)CO)C[C@@H]1C, C[C@H]1CN([C@@H](C)CO)C(=O)Cc2cc(NC(=O)Nc3ccc(F)cc3)ccc2O[C@@H]1CN(C)C(=O)NC1CCCCC1, CC(C)NC(=O)Nc1ccc2c(c1)C(=O)N([C@@H](C)CO)C[C@H](C)[C@@H](CN(C)Cc1ccc(C(=O)O)cc1)OCCCC[C@H](C)O2
